Only some compounds are listed: those with a hit (about 2.3% of all), similar ones and a draw of the others.
Tau filament bind: qHTS Assay for Tau Filament Binding. recombinant tau filaments, thioflavin S fluorescence, 15 h; filaments grown with octadecylsulfate alongside compound. Potency, µM (titrated, usually from 57.1 µM), without a hit: at the highest dose activity change, negative = inhibition. actives 2% (n = 71,000). AID 596, 2007;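 also: potency is read from the fitted curve at half-maximal effect; % is scaled to controls: 0 for no effect and ±100 for the full control effect; actives lower thioflavin S fluorescence by blocking filaments or displacing dye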
Target sequence (P10636 whole entry, looked up): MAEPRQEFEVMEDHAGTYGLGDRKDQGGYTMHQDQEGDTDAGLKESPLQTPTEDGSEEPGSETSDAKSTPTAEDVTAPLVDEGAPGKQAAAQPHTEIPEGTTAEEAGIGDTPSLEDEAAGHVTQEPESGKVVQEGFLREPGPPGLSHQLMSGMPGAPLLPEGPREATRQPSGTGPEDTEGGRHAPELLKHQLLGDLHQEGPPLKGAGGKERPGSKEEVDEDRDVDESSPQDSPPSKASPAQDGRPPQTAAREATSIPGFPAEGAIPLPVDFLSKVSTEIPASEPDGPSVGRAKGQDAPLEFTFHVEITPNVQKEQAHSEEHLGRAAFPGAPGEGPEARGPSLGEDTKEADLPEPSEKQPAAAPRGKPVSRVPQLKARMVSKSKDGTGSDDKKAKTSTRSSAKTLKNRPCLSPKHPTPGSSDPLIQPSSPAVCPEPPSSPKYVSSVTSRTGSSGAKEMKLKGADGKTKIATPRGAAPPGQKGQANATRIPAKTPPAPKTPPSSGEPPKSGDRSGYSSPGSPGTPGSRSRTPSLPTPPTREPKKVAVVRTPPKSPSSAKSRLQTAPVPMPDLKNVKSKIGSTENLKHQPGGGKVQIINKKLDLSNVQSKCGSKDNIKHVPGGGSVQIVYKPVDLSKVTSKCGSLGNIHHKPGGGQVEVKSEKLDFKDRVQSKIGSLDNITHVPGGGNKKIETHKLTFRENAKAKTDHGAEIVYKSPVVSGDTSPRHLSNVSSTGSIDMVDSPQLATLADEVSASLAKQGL
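ThS-based fibril read: tau 1 uM final, inducer ODS 30 uM final, 37 C for 15 h, ex 450/em 510 nm.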
15-hLO-2 inh: qHTS Assay for Inhibitors of 15-hLO-2 (15-human lipoxygenase 2). Potency, µM (highest dose often 57.1 µM), without a hit: top-dose activity change, negative = inhibition, actives largely listed as inhibitors. Polyunsaturated fatty acid lipoxygenase ALOX15B (Homo sapiens), O15296. purified 15hLO-2, xylenol orange hydroperoxide absorbance. actives 0.56% (n = 110,000). AID 881, 2007; also: potency is read from the fitted curve at half-maximal effect; % is scaled to controls: 0 for no effect and ±100 for the full control effect; nearly all actives have a fitted effect of over 60% in size
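Screening format was qHTS against 50 nM purified 15hLO-2 in Hepes pH 7.5 with detergent. Activity follows hydroperoxide formation from 45 uM arachidonic acid, measured as 573:405 nm absorbance ratio of the ferric-xylenol orange complex.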
ALOX15 inhib: qHTS Assay for Inhibitors of 15-hLO (15-human lipoxygenase); Polyunsaturated fatty acid lipoxygenase ALOX15 (Homo sapiens), P16050; AID 887, 2007; purified 15hLO-1, xylenol orange hydroperoxide absorbance; Potency, µM (doses to about 57.1 µM), for inactives: at the top dose activity change, negative = inhibition, usual class: inhibitors; actives 1.4% (n = 74,000); also: potency is read from the fitted curve at half-maximal effect; % is scaled to controls: 0 for no effect and ±100 for the full control effect; nearly all actives have a fitted effect of over 55% in size
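40 nM 15hLO-1 + cpd, 15 min RT; start w/ 50 uM AA (final), 6 min RT; stop/detect w/ 200 uM XO + 300 uM Fe(II) in 50 mM H2SO4, 30 min; A573/A405. Buffer 25 mM Hepes pH 7.5, 0.01% Triton X-100. No-enzyme wells as negative control.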
GFP derepression: qHTS Assay for Epigenetic Modulators | actives 0.09% (n = 68,000) | mouse C127i GFP locus derepression, cytometry, 30 h | AID 597, 2007 | Potency, µM (doses to about 46.1 µM), for the others: top-dose GFP derepression (activation); also: % of control where 0% means no effect
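Murine C127i mammary cells carrying a silenced, stably integrated CMV-driven GFP reporter were treated with compound for 30 hours at 37 C. After PBS washes, GFP-positive cells were counted by laser-scanning microplate cytometry.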
HBB splice mod: qHTS Assay for Modulators of Hemoglobin Beta Chain Splicing. HBB splicing reporter cell assay, activation; EGFP reporter with mutant IVS2-654 intron; response scale: normalised to 500 nM splice-correcting PNA. Potency, µM (top dose mostly 46.1 µM), inactives show at the highest dose activation, hits mostly activators. actives 0.06% (n = 65,000). AID 925, 2007; also: potency is read from the fitted curve at half-maximal effect; 0% is about no effect
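HeLa cells stably expressing EGFP interrupted by mutant beta-globin intron 2 (IVS2-654), 500/well in 2% FCS. Treated with compound for 2 days at 37C. Splicing correction scored as total well GFP intensity (488 nm excitation, 500-520 nm emission); 500 nM antisense PNA served as control.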
Ub-GFP proteasome: Ubiquitin-GFP Assay; Ubiquitin-GFP reporter cells, proteasome inhibition, GFP fluorescence; response scale: untreated = 0%, 10 µM MG-132 = 100%; Potency, µM (titrated, usually from 45.9 µM), inactives show top-dose activation (GFP accumulation), hits mostly activators; 67,000 tested, under 10 active; active = well fitted activation curve with a large enough effect, not every such curve was filed as active; inconclusive = small, poorly fitted or top-dose-only effect, or another doubt; inactive = no such curve, though single readings can be large or run the other way; also: potency is read from the fitted curve at half-maximal effect
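U2OS Ub(G76V)-GFP reporter; O/N plating, 0.5% FBS; cpd 46 uM–2.9 nM, 4 h, 37 °C; GFP+ cell count, 488/515 nm; norm. to basal vs 10 uM MG-132; CRC fit.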
Starred values were filed as active, the others as inactive; i = inactive; ? = inconclusive; / = no result given; ! = a repeat was not active; [ ] = dose if it differs, or a comment. Unless noted, calls follow the shape of the dose curve; as a rule, active = well fitted curve in the direction sought with a large enough effect; inconclusive = small, poorly fitted or top-dose-only effect, or another doubt; inactive = no such curve, though single readings can be large; an effect the other way counts as inactive or inconclusive.

SMILES	Tau filament bind	15-hLO-2 inh	ALOX15 inhib	GFP derepression	HBB splice mod	Ub-GFP proteasome
O=C1NC(c2cccs2)Nc2sc3c(c21)CCCC3 (centres undefined)	2.5µM*	-24%	25µM*	2%	0%[57.5 µM]	3%
CCCNC(=O)c1ccc2nc(-c3ccccc3)c(-c3ccccc3)nc2c1	/	-11%[11.4 µM]	/	/	/	/
N#CC1=C(N)OC(c2ccccc2)=C(C#N)C1c1ccc2c(c1)OCO2 (centres undefined)	-24%	-15%	32µM*	0%	-1%	0%
COc1ccc(C(=O)N2c3cc4c(cc3C(C)=CC2(C)C)OCO4)cc1	16µM*	-4%	-24%	-3%	-1%	1%
CN(C)c1ccc(N/C=C/C(=O)C(C)(C)C)cc1	/	25µM*	/	/	/	/
CC(C)(C)CC(C)(C)c1cc(O)c(O)c(CN2CCCCC2)c1	?	?	0.4µM*	-3%[9.22 µM]	5%[9.22 µM]	2%[9.17 µM]
COc1ccc2c(C(=O)CN(C)C3CCCCC3)c[nH]c2c1	25µM*	/	-53%	2%	-3%[57.5 µM]	0%
Nc1c(C(=O)N2CCOCC2)sc(=S)n1-c1ccccc1	8%	-4%	?	0%	1%	1%
CCN(CC)c1ccc(NC(=O)c2ccc(Br)o2)cc1	3.2µM*	-2%	-30%[11.4 µM]	0%	0%[0.0738 µM]	-15%[9.17 µM]
CC(C)CNc1nc2ncnc(N)c2[nH]1	-4%[11.4 µM]	3%[11.4 µM]	-1%[11.4 µM]	2%[9.22 µM]	4%[9.22 µM]	13%[9.17 µM]
Cc1cccc(-c2cc(C(=O)NCCCn3ccnc3)c3ccccc3n2)c1	/	37%	/	/	/	/
Cc1[nH]n(-c2ccccc2)c(=S)c1C=Nc1cccc([N+](=O)[O-])c1	/	10µM*	/	/	/	/
COc1ccc(NC(=O)c2cnn3c(C(F)(F)F)cc(-c4ccco4)nc23)cc1OC	0.4µM*	-13%	4%[11.4 µM]	0%	3%[0.0738 µM]	-5%[9.17 µM]
CCOC(=O)c1sc(NC(=O)CSc2n[nH]c(-c3ccccc3)n2)c(C#N)c1C	?	-12%	13µM*	0%	1%[57.5 µM]	0%
CCOc1ccc(Nc2cc(C)nc(-n3nc(C)cc3C)n2)cc1	2%	34%	18%	16µM*	9%[0.369 µM]	2%
C[C@@H](NC(=O)C1(N)CCCC1)C(=O)O	-4%[11.4 µM]	-2%[11.4 µM]	9%[11.4 µM]	-2%[9.22 µM]	-1%[9.22 µM]	-6%[9.17 µM]
CCN1C=C(Cc2cccs2)C2=C(C1)C(c1cccs1)C(C#N)=C(N)O2 (centres undefined)	4µM*	9%	10µM*	2%	0%	-9%
CN1c2ccccc2C(C)(C)C12C=Cc1cc(O)ccc1O2 (centres undefined)	25µM*	?	?	?	-1%[9.22 µM]	5%
Nc1c(Cl)cc(Cl)cc1Cl	5%	4%	4%	/	1%	/
O=C(O)[C@@H]1[C@@H]2O[C@H]([C@@H](Br)[C@H]2Br)[C@H]1C(=O)O	11%[11.4 µM]	9%[11.4 µM]	8%[11.4 µM]	1%[9.22 µM]	4%[9.22 µM]	0%[9.17 µM]
COc1cccc2c1C(=O)c1c(O)c3c(c(O)c1C2=O)C[C@@](O)(C(C)=O)C[C@@H]3O[C@H]1C[C@H](N)[C@H](O)[C@H](C)O1	0.13µM*	39%[0.0915 µM]	1%	-4%[20.6 µM]	0%	-4%
Oc1ccccc1C(=S)N1CCCCC1	-4%	?	-24%	-2%	1%	-16%
FC(F)(F)c1ccccc1Cl	6%	4%	2%	/	-1%	/
COc1cccc(/C=N/n2c(N)c(S(=O)(=O)c3cccs3)c3nc4ccccc4nc32)c1OC	/	-10%	/	/	/	/
OC12CCCCC1C(c1ccc3c(c1)OCO3)N(Cc1cccc(F)c1)CC2 (centres undefined)	16µM*	-4%	1%	6%	8%[0.369 µM]	-5%
SMILES	Tau filament bind	15-hLO-2 inh	ALOX15 inhib	GFP derepression	HBB splice mod	Ub-GFP proteasome
COCCn1c(=O)c(-c2ccc(F)cc2)nc2cnc(Nc3cccc(OC)c3)nc21	i	0%	-5%	3%[9.22 µM]	20µM*	?
FC(F)C(F)(F)C(F)(F)C(F)(F)c1cc(-c2ccccc2)n[nH]1	10µM*	-17%	?	2%	0%[9.22 µM]	7%
C/C(CC/C(C)=N/O)=N/O	8%[11.4 µM]	-6%[11.4 µM]	8%[11.4 µM]	-3%[9.22 µM]	3%[9.22 µM]	-1%[9.17 µM]
CCCCCOC(=O)c1cc(=O)[nH]c2ccccc12	10µM*	-7%	-11%	0%	-3%[57.5 µM]	2%
NCC1OC(OC2C(N)CC(N)[C@@H](O)[C@@H]2OC2O[C@H](CO)[C@@H](O[C@@H]3OC(CN)C(O)C(O)C3N)C2O)C(N)C(O)C1O (some centres undefined)	/	1%	6%	/	/	/
Clc1ccc(/C=C\c2nc(Cl)c(-c3ccc(Cl)cc3)c(Cl)n2)cc1	-14%[11.4 µM]	-16%[11.4 µM]	7%[11.4 µM]	-1%[9.22 µM]	2%[9.22 µM]	-7%[9.17 µM]
Cc1ccc(/C=c2\sc3nc(-c4cccs4)nn3c2=O)o1	8%	-21%	13µM*	6%	2%	23%
Cc1ccc(CSC2=Nc3ccccc3C3=NC(CCC(=O)NCc4ccco4)C(=O)N23)cc1 (centres undefined)	-12%	-27%	?	-2%	-2%	-1%
Cc1conc1NC(c1cccs1)c1ccc2cccnc2c1O (centres undefined)	13µM*	4%	?	6%	-5%[0.369 µM]	-5%
Cc1ccc(N(CC(=O)NC2CCCC2)C(=O)CCCC(=O)Nc2ccccn2)cc1C	5%	-3%	0%	-2%	/	5%
Cn1c(CNc2nc3ccccc3n2C)nc2ccccc21	14%	24%	15%	2%	0%	-6%
CC(=O)N1CCN(c2ccc(NC(=O)c3ccc(C)cc3)cc2)CC1	/	1%	/	/	/	/
C[C@@H]1CC[C@@H]2C(=O)N3[C@@H](CC[C@@H](C)[C@@H]3c3ccc(-c4ccco4)cc3)C(=O)N2[C@H]1c1ccc(-c2ccco2)cc1	/	/	-13%[11.4 µM]	/	1%[9.22 µM]	/
Nc1c(NCCN2CCOCC2)c2ccccc2oc1=O	-12%	43%	1.6µM*	-1%	-4%	-5%
OC[C@@H]1O[C@@H](n2cnc3c(SCc4ccccc4)ncnc32)[C@@H](O)[C@H]1O	-5%[11.4 µM]	-9%[11.4 µM]	8%[11.4 µM]	0%[9.22 µM]	-2%[9.22 µM]	3%[9.17 µM]
COc1ccc2cc3c(N)c(C(=O)N4CCCC4)sc3nc2c1	20µM*	-9%	?	0%	0%	7%
CCN1C(=O)/C(=C/N(C)c2ccccc2)OC1=S	17%	-3%	7.9µM*	4%	0%	0%
CN(C)c1ccc(N=Nc2cccc3ccoc23)cc1	4µM*	-1%[11.4 µM]	-12%[11.4 µM]	0%[9.22 µM]	4%[9.22 µM]	1%[9.17 µM]
CN1CCN(CCCBr)CC1	18%[11.4 µM]	-7%[11.4 µM]	2%[11.4 µM]	2%[9.22 µM]	2%[9.22 µM]	2%[9.17 µM]
O=C(O)C(Cc1ccccc1)Cc1ccccc1	7%[11.4 µM]	1%[11.4 µM]	6%[11.4 µM]	-2%[9.22 µM]	2%[9.22 µM]	-4%[9.17 µM]
O=C(CSc1nc2scc(-c3ccco3)c2c(=O)n1-c1ccccc1)N1CCOCC1	240%	-10%	1.6µM*	3%	11%	-4%
O=C(C1CCN(S(=O)(=O)c2cccc3nsnc23)CC1)N1CC=C(c2ccccc2)CC1	20µM*	-10%	?	-2%	0%	0%

Screens as filed in PubChem.
